N370S GC – qHTS Assay for Inhibitors and Activators of N370S glucocerebrosidase as a Potential Chaperone Treatment of Gaucher Disease | Lysosomal acid glucosylceramidase (Homo sapiens), P04062 | N370S GC spleen homogenate, 4MU-glucoside fluorescence | Potency, µM (highest dose often 59.4 µM), most hits filed as inhibitors | hit rate 0.092% among 330,000 | AID 2101, 2009
LMNA splice mod – qHTS Assay for Modulators of Lamin A Splicing; HeLa LMNA splicing GFP/RFP minigene ratio, 48 h; Potency, µM (doses to about 46.1 µM), actives largely listed as inhibitors; hit rate 0.01% among 200,000; AID 1487, 2009; active = well fitted inhibition curve with a large enough effect in the signal ratio, with a control signal flat, not every such curve was filed as active; inconclusive = small, poorly fitted or top-dose-only effect, or effect the other way, or a change in a side signal; the % refers to the signal ratio
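S3 HeLa stable clones carrying a lamin A-EGFP splicing minigene plus DsRed2 were seeded at 600 cells/well in Opti-MEM with 2% FBS, pin-dosed and incubated 48 h at 37°C. Acumen cytometry (488 nm) gave the GFP/RFP total-intensity ratio.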
GAA glycogen mod – qHTS Assay for Inhibitors and Activators of Human alpha-Glucosidase Cleavage of Glycogen; recombinant GAA, glycogen substrate, Amplex Red glucose oxidase fluorescence; hit rate 0.38% among 300,000; Potency, µM (top dose mostly 76.4 µM), hits mostly inhibitors; AID 2100, 2009; Lysosomal alpha-glucosidase (Homo sapiens), P10253;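 also: the screen sought inhibitors and activators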
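Natural-substrate format: glycogen cleavage by 4 nM human enzyme, glucose read by Amplex Red coupling (Ex 573, Em 610 nm). Normalized to enzyme and no-enzyme controls.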
GAA inhib – qHTS Assay for Inhibitors of Human alpha-Glucosidase as a Potential Chaperone Treatment of Pompe Disease; Lysosomal alpha-glucosidase (Homo sapiens), P10253; Potency, µM (highest dose often 76.9 µM), actives largely listed as inhibitors; purified human GAA, 4-MU-alpha-glucoside fluorescence; hit rate 0.005% among 200,000
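qHTS format, compound range up to 77 uM. Human lysosomal enzyme at 4 nM, 400 uM 4-MU glucoside substrate, pH 5.0, 20 min room temperature; fluorescence after alkaline stop gives activity normalized to controls.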
aGlu spleen mod – qHTS Assay for Inhibitors and Activators of Human alpha-Glucosidase From Spleen Homogenate; Lysosomal alpha-glucosidase (Homo sapiens), P10253; human spleen homogenate, 4-MU-alpha-glucoside fluorescence; Potency, µM (titrated, usually from 79.9 µM), usual class: inhibitors; hit rate 0.006% among 240,000
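Human spleen homogenate (1 ug) incubated with compounds and 1 mM 4-methylumbelliferyl-alpha-D-glucopyranoside in pH 5.0 citrate/phosphate buffer, 37 C, 40 min. Stopped at pH 10; 4-MU fluorescence (Ex 365/Em 440 nm); AC50 by Hill fit.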
Hits are given with their value; . = inactive; ? = inconclusive; / = no result given; ! = not active in a repeat; [ ] = another dose, or the depositor's remark. In the library only some 0.42% were active in any assay of this set; here they are far more common. Unless noted, calls follow the shape of the dose curve; as a rule, active = well fitted curve in the direction sought with a large enough effect; inconclusive = small, poorly fitted or top-dose-only effect, or another doubt; inactive = no such curve, though single readings can be large; an effect the other way counts as inactive or inconclusive.

SMILES	N370S GC	LMNA splice mod	GAA glycogen mod	GAA inhib	aGlu spleen mod
CSCC[C@H](NC(=O)[C@H](CCCN=C(N)N)NC(=O)[C@@H]1CCCN1C(=O)[C@H](Cc1ccccc1)NC(=O)[C@H](C)NC(=O)[C@H](CC(C)C)NC(=O)[C@H](Cc1ccc(O)cc1)NC(=O)[C@H](CC(N)=O)NC(=O)[C@@H](N)CCSC)C(N)=O	.	/	/	/	.
COc1ccc(CNc2nc(NCc3ccc(OC)cc3)c3ncn(C4CCCCC4)c3n2)cc1	.	/	/	/	.
Cc1cnc(CNc2ncnc3ccc(-c4c(C)noc4C)cc23)cn1	.	7.1µM	/	/	.
CNNC(=S)Nc1cccc(C(F)(F)F)c1	.	/	.	.	.
Cc1cc(NC(=O)CN2CCN(c3ccc(O)cc3)CC2)no1	.	.	8.9µM	.	.
Cc1nc(NS(=O)(=O)c2ccccc2)sc1NC(=O)OCCN(C)C	.	.	25µM	.	.
CC(C)(CCCCCCCCCCC(C)(C)CC(=O)O)CC(=O)O	.	/	/	/	.
COc1ccc(-c2nc3c(c4c2C[C@H](c2ccccc2)OC4)CN(C(=O)c2cc(I)ccc2F)CC3)c(C)c1	.[12.8 µM]	?	/	/	.[17.4 µM]
CCOC(=O)CN=C1CC(C)(C)CC2=C1Sc1ncnc(N(C)C)c1N2	.	.	28µM	.	.
Cc1c(N=Cc2nc3ccccc3n2C)c(=O)n(-c2ccccc2)n1C	.	.	11µM	.	.
Cc1ccc(-c2nc3cnccn3c2Nc2ccc3c(c2)OCO3)o1	.	.	7.94µM	?	.
CC(=O)Oc1ccc2c(C)cc(=O)oc2c1	?	.	.	?	?
Cc1ccc(-c2nc3ncccn3c2Nc2ccc3c(c2)OCCO3)cc1	.	.	?	.	.
NC(=O)/N=N/C(N)=O	.	/	/	/	.
CC(=O)Oc1cc2oc(=O)cc(C)c2cc1OC(C)=O	?	?	7.9µM	?	?
CCN1CCS/C1=C\C=C\C1=[N+](CC)CCS1	/	?	.	/	/
O=C(NNc1c2ccccc2nc2ccccc12)c1ccc(O)cc1O	.	.	28.2µM	.	.
Cc1[nH][nH]c(=O)c1C(c1ccc(-c2ccc(F)cc2)o1)c1c(C)[nH][nH]c1=O	.	?	?	.	.
N/N=c1\sc2ccccc2n1-c1ccccc1	.	.[0.0737 µM]	20µM	.	.
C=CCNC(=O)N1CCc2nc(-c3ccccc3)c3c(c2C1)CO[C@@H](C)C3	.[12.8 µM]	.[9.22 µM]	/	/	.[17.4 µM]
CC[C@H](C)[C@H](NC(=O)CNC(=O)[C@H](CCCNC(=N)N)NC(=O)CNC(=O)[C@@H](NC(=O)[C@H](Cc1ccc(O)cc1)NC(=O)[C@H](Cc1c[nH]c2ccccc12)NC(=O)[C@H](C)NC(=O)[C@@H]1CCCN1C(=O)[C@H](CC(N)=O)NC(=O)[C@@H](NC(=O)[C@H](CC(=O)O)NC(=O)[C@@H]1CCCN1C(=O)[C@@H](N)[C@@H](C)O)[C@@H](C)CC)[C@@H](C)O)C(=O)N[C@@H](CCCNC(=N)N)C(=O)N1CCC[C@H]1C(=O)N[C@H](C(=O)NCC(=O)N[C@@H](CCCNC(=N)N)C(=O)N[C@@H](Cc1ccccc1)C(N)=O)C(C)C	?	/	/	/	.
COc1cc(SC)ccc1C(=O)N1CCC(Cc2ccccc2)CC1	.	/	/	/	.
Cc1ccc(C(=O)Nc2nc3ccccc3n3nnnc23)cc1	.	.	.	.	.
COc1ccc(NC(=S)NNC(=O)c2cccnc2)cc1OC	.	/	4µM	.	.
Cc1cc(OCC(=O)NC(Cc2c[nH]c3ccc(O)cc23)C(=O)O)c2c(C)c(C)c(=O)oc2c1 (centres undefined)	.	/	?	/	/
SMILES	N370S GC	LMNA splice mod	GAA glycogen mod	GAA inhib	aGlu spleen mod
CCOC(=O)c1[nH]c2ccccc2c1NC(=S)Nc1ccccc1C	.	?	14µM	.	.
Cc1noc(C)c1-c1ccc2ncnc(NCc3cccnc3)c2c1	.	4µM	/	/	.
CCCCC1=CC2=C(OC(C)=O)C(=O)C(C)(OC(=O)C3CCCC3)C(=O)C2=CO1 (centres undefined)	.	/	/	/	.
CCOc1cc(/C=C2/NC(=O)N(Cc3ccccc3F)C2=O)ccc1O	.	.	5.6µM	.	.
Cc1ccc(-c2nc3ncccn3c2NC2CCCCC2)o1	.	.	28µM	.	.
O=c1c(-c2ccc(O)cc2)coc2cc(O[C@@H]3O[C@H](CO)[C@@H](O)[C@H](O)[C@H]3O)cc(O)c12	.	/	/	/	.
CSc1ccc2c(c1)[C@H](N1CCN(C)CC1)Cc1ccccc1S2	13µM	?	/	/	.
CCOc1ccc(NC(=S)NNC(=S)Nc2cccc(C(F)(F)F)c2)cc1	.	/	?	.	.
COc1cc(-c2cc(=O)c3c(O)c(OC)c(OC)c(O)c3o2)ccc1O	.	/	22µM	/	.
Cc1noc(C)c1-c1ccc2ncnc(NCc3ccco3)c2c1	.	/	/	/	.
CCOC(=O)c1c(CSc2ccccc2)n(C)c2cc(Br)c(OCC(O)CNC(CO)(CO)CO)cc12 (centres undefined)	14µM	.	.	.	.
CC(=O)[C@@H]1[C@H]2[C@H](C(=O)[C@H]3OC[C@@H]2O3)[C@H]2C=Cc3ccccc3N21	.	/	/	/	.
COc1ccc(-c2coc3cc(O)cc(O)c3c2=O)cc1	?	?	.	.[15.4 µM]	.
Cc1ccc(C(=O)NNc2nc3ccccc3nc2C(F)(F)F)cc1	.	.	15.8µM	.	.
COc1cccc(-n2cc(C(=O)NCc3ccccc3OC)c3ccccc3c2=O)c1	/	.	40µM	/	/
O=C1c2ccccc2CCC1CNCCc1ccc(O)cc1 (centres undefined)	.	/	/	/	.
Nc1nc(-c2ccccc2)c(N=Nc2ccccc2Cl)s1	10µM	?	.	.	.
CCOC(=O)C1=C(c2ccccc2)Nc2c(c(=O)n(C)c(=O)n2C)C1c1ccc(O)c(OC)c1 (centres undefined)	.	.	32µM	.	.
CCOc1ccc(NC(=O)N2CCC(CN3CCc4ccccc4C3)CC2)cc1	/	.	50µM	/	/
O=C(/C=C/c1ccc(O)c(O)c1)OC(Cc1ccc(O)c(O)c1)C(=O)O (centres undefined)	.	/	2µM	/	.
Oc1ccc(/C=N/Nc2nc(-c3cccnc3)nc3ccccc23)c(O)c1	.	/	?	/	.
CCOc1ccc(/C=N/Nc2ccccn2)cc1OC	.	/	?	.	.
COc1c(O)c(O)c2cc(OC)c3c(OC)cc(=O)c4c5c(=O)c(OC)c(C(C)=O)c6c5c(c1CC=6C)c2c34	.	/	/	/	.
Cc1noc(C)c1C(=O)NNc1ccc(C(C)C)cc1	.	/	40µM	.	.
Cc1ccc(N=C2CSC(=O)N2)cc1	.	/	.	.	.
Cc1noc(C)c1S(=O)(=O)N(CC(=O)NC1CCC(C)CC1)c1ccc(C(C)C)cc1 (centres undefined)	.	/	/	/	/
Cc1ccccc1-c1ccc2ncnc(N3CCOCC3)c2c1	.	?	/	/	.
CCN1CCS/C1=C/C=C/C1=[N+](CC)CCS1	7.9µM	?	.	?	?

Compound activity deposited in PubChem BioAssay by National Center for Advancing Translational Sciences (NCATS).
